Results published in PubChem BioAssay (Tox21).
Several values for one entry are separate records, joined by “and”; a condition that tells them apart may be missing. Equal values may be shown once. Activity calls are given as the source filed them. Calls follow the shape of the dose curve; as a rule, active = well fitted curve in the direction sought with a large enough effect in the signal ratio in the repeat runs (not every such curve was filed as active); inconclusive = weak or mixed curves, or effect the other way; inactive = no such curve, though single readings can be large or run the other way; the % refers to the signal ratio.

The molecules below were run against Estrogen receptor (Homo sapiens) (UniProt P03372) (assay: qHTS assay to identify small molecule antagonists of the estrogen receptor alpha (ER-alpha) signaling pathway (AID 743069)). Details: HEK293 ER-alpha-UAS-bla, beta-lactamase ratio, antagonist mode; series mostly up to 69.4 µM; activity, negative = inhibition: at the top concentration.
Source text: National Center for Advancing Translational Sciences [NCATS]
NIH Chemical Genomics Center [NCGC]
U.S. Environmental Protection Agency [EPA]
National Institutes of Environmental Health Sciences [NIEHS]
National Toxicology Program [NTP]
U.S. Food and Drug Administration [FDA]
Estrogen receptor (ER), a nuclear hormone receptor, plays an important role in development, metabolic homeostasis and reproduction. Two subtypes of ER, ER-alpha and ER-beta have similar expression patterns with some uniqueness in both types. Endocrine disrupting chemicals (EDCs) and their interactions with steroid hormone receptors like ER causes disruption of normal endocrine function. To identify the compounds that inhibit ER signaling, an ER-alpha-UAS-bla GripTiteTM cell line (Invitrogen, Carlsbad, CA, USA) containing a beta-lactamase reporter gene under the control of an Upstream Activator Sequence (UAS) stably integrated into HEK293 cells was used to screen the Tox21 10K compound library.
Tox21 Assay Protocol Summary:
ER-alpha-bla cells were cultured in assay medium containing 2% charcoal stripped FBS overnight in the culture flasks before the assay was performed. The cells were dispensed at 5,000 cells/5 uL of assay medium per well into black wall/clear-bottom 1536-well plates using a Multidrop Combi (ThermoFisher Scientific, Waltham, MA) dispenser. After the assay plates were incubated at a 37C and 5% CO2 for 4 hr, 23 nL of compounds dissolved in DMSO, positive controls or DMSO only was transferred to the assay plate by a Pintool station (Kalypsys, San Diego, CA), followed by addition of 1 uL of 17beta-estradiol in assay medium using a Flying Reagent Dispenser (Aurora Discovery, San Diego, CA). The plates were incubated at 37C and 5% CO2 for 18 hr. Then 1 uL of LiveBLAzerTM B/G FRET substrate was added using a Flying Reagent Dispenser, the plates were incubated at room temperature for 2 hours, and fluorescence intensity was measured by an Envision plate reader (PerkinElmer, Shelton, CT).
% is scaled to controls: 0 for no effect and ±100 for the full control effect; potency is read from the fitted curve at half-maximal effect.

Estrogen receptor (Homo sapiens), sequence (P03372 whole entry, looked up): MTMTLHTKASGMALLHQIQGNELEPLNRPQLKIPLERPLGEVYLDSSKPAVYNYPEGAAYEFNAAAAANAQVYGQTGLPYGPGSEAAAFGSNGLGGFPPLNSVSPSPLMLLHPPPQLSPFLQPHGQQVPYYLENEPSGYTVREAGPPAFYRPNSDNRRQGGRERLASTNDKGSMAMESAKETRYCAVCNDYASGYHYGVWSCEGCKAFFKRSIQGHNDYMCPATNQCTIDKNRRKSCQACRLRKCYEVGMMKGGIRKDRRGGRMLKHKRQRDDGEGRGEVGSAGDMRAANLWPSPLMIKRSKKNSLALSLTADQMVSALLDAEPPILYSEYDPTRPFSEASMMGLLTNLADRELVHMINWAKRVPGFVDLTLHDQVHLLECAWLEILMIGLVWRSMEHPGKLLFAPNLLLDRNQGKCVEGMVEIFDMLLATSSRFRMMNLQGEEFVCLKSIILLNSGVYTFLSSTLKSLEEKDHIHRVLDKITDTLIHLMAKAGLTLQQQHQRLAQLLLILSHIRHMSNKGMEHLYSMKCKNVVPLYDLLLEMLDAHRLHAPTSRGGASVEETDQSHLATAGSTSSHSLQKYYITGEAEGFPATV

Question: How did the “activity, negative = inhibition” value turn out when `CN(C)c1ccc(CCO)cc1` was run?
Answer: -8.53% (inactive)

Question: For `CCCCCCCCCCO[C@@H]1O[C@H](CO)[C@@H](O)[C@H](O)[C@H]1O`, which “activity, negative = inhibition” value is on record?
Answer: -19.9% (inactive)

Question: Which “activity, negative = inhibition” value does the source give for `CN1CCN(C(c2ccccc2)c2ccccc2)CC1` here?
Answer: -5.25% [at 32.6 µM] (inactive)

Question: For `CCOCC(O)COc1ccc(NC(=O)CC[S+](C)C)cc1` (stereo not given), which “activity, negative = inhibition” value is on record?
Answer: 7.73% (inactive)

Question: How did the “activity, negative = inhibition” value turn out when `CC[N+](C)(CC)CCOC(=O)C(O)(c1ccccc1)C1CCCCC1` (stereo not given) was run?
Answer: 6.13% (inactive)

Question: With `NCCCN1CCOCC1` as the molecule, how does the “activity, negative = inhibition” value read?
Answer: -7.09% (inactive)

Question: Which “activity, negative = inhibition” value does the source give for `c1ccc(C(O[C@H]2CCCN(CCc3ccc4c(c3)OCO4)C2)c2ccccc2)cc1` here?
Answer: 4.12% (inactive)

Question: With `O=C(O)c1ccc(S(=O)(=O)O)cc1C(=O)O` as the molecule, how does the “activity, negative = inhibition” value read?
Answer: -5.95% [at 79.1 µM] (inactive)

Question: With `Cc1[nH]c(C)c(Cl)c(=O)c1Cl` as the molecule, how does the “activity, negative = inhibition” value read?
Answer: -3.35% (inactive)

Question: How did the activity, negative = inhibition turn out when `Brc1c2ccccc2c(Br)c2ccccc12` was run?
Answer: 17% [at 6.71 µM] (inactive)

Question: For `CCCCCCCCCOS(=O)(=O)O`, which “activity, negative = inhibition” value is on record?
Answer: 5.71% (inactive)

Question: With `C[Si](C)(CCCN)O[Si](C)(C)CCCN` as the molecule, how does the “activity, negative = inhibition” value read?
Answer: 15.1% (inactive)

Question: With `C[C@@H](c1ncncc1F)C(O)(Cn1cncn1)c1ccc(F)cc1F` (stereo not given in full) as the molecule, how does the “activity, negative = inhibition” value read?
Answer: 5.29% (inactive)

Question: With `CC1=CC[C@H](C(C)C)C=C1` as the molecule, how does the “activity, negative = inhibition” value read?
Answer: -17.4% (inactive)

Question: How did the “activity, negative = inhibition” value turn out when `Cc1c(N)cccc1[N+](=O)[O-]` was run?
Answer: -10.7% [at 79.1 µM] (inactive)

Question: Which “activity, negative = inhibition” value does the source give for `O=C(Cl)c1cc(C(=O)Cl)cc(C(=O)Cl)c1` here?
Answer: -15.3% (inactive)

Question: Which “activity, negative = inhibition” value does the source give for `C[N+]1(CC2COC(c3ccccc3)(C3CCCCC3)O2)CCCCC1` (stereo not given) here?
Answer: -1.51% (inactive)

Question: For `c1ccc(-c2ccccn2)nc1`, which “activity, negative = inhibition” value is on record?
Answer: 56.9% (inactive)

Question: For `CCNc1cc(O)ccc1C`, which “activity, negative = inhibition” value is on record?
Answer: 30.5% (inactive)

Question: Which “activity, negative = inhibition” value does the source give for `CC1=CC=C(C(C)C)CC1` here?
Answer: -2.82% (inactive)

Question: With `C/C=C/C(=O)CC` as the molecule, how does the activity, negative = inhibition read?
Answer: 9.39% [at 15 µM] (inactive)

Question: How did the Potency turn out when `Cc1cccc(C)c1OCC(=O)N[C@@H](Cc1ccccc1)[C@@H](O)C[C@H](Cc1ccccc1)NC(=O)[C@H](C(C)C)N1CCCNC1=O` was run?
Answer: 21.3 µM [inconclusive] (active)

Question: `CC(C)(C)Cl` was tested. Which “activity, negative = inhibition” value did it give?
Answer: 11.2% [at 79.1 µM] (inactive)

Question: For `C[N+](C)(C)CCOC(=O)CCC(=O)OCC[N+](C)(C)C`, which “activity, negative = inhibition” value is on record?
Answer: 3.16% (inactive)

Question: For `CCN(CC)CCNC(=O)c1cc(Br)c(N)cc1OC`, which “activity, negative = inhibition” value is on record?
Answer: -1.69% (inactive)

Question: Which Potency does the source give for `O=C(O)c1ccc(-n2nc(-c3ccccc3O)nc2-c2ccccc2O)cc1` here?
Answer: 16.9 µM [inconclusive] (active)

Question: How did the “activity, negative = inhibition” value turn out when `O=C1C(O)=C(O)C(=O)C(O)=C1O` was run?
Answer: 3.73% (inactive)

Question: Which “activity, negative = inhibition” value does the source give for `COc1cc2nc(N(C)CCCNC(=O)C3CCCO3)nc(N)c2cc1OC` (stereo not given) here?
Answer: 11% [at 32.6 µM] (inactive)

Question: With `CCCCC(CC)COC(=O)CCCCCCCCC(=O)OCC(CC)CCCC` (stereo not given) as the molecule, how does the “activity, negative = inhibition” value read?
Answer: -15.2% (inactive)

Question: For `C=CCOc1ccccc1OCC(O)CNC(C)C` (stereo not given), which “activity, negative = inhibition” value is on record?
Answer: -5.98% [at 32.6 µM] (inactive)

Question: How did the “activity, negative = inhibition” value turn out when `CN1CCC(N(Cc2cccs2)c2ccccc2)CC1` was run?
Answer: -31% (inactive)

Question: For `O=C1[C@H]2CCCC[C@H]2C(=O)N1CCCCN1CCN(c2nsc3ccccc23)CC1`, which “activity, negative = inhibition” value is on record?
Answer: -27.4% (inactive)

Question: `CCCCCCCCCCCc1ccccc1` was tested. Which “activity, negative = inhibition” value did it give?
Answer: -43.3% (inactive)

Question: `NC(=O)C(c1ccccc1)(c1ccccc1)[C@@H]1CCN(CCc2ccc3c(c2)CCO3)C1` was tested. Which “activity, negative = inhibition” value did it give?
Answer: 8.27% (inactive)

Question: `CN1C[C@H]2c3ccccc3Oc3ccc(Cl)cc3[C@@H]2C1` was tested. Which “activity, negative = inhibition” value did it give?
Answer: -10.4% (inactive)

Question: For `CCCCNc1ccc(C(=O)OCCOCCOCCOCCOCCOCCOCCOCCOCCOC)cc1`, which “activity, negative = inhibition” value is on record?
Answer: -17.1% [at 32.6 µM] (inactive)

Question: Which “activity, negative = inhibition” value does the source give for `O=C(OCCc1ccccc1)c1ccccc1` here?
Answer: 12.6% (inactive)

Question: `CNC(=O)CN(CCN(CCN(CC(=O)[O-])CC(=O)NC)CC(=O)[O-])CC(=O)[O-].O.[Gd+3]` was tested. Which Potency did it give?
Answer: inactive

Question: For `C=CC(=O)OCCOCCOCCOCCOC(=O)C=C`, which Potency is on record?
Answer: 62 µM [inconclusive] (active) and 61.1 µM [inconclusive] (active)

Question: With `NC(N)=NCCC[C@H](N)C(=O)O` as the molecule, how does the “activity, negative = inhibition” value read?
Answer: -18.4% (inactive)
